Source: ChEMBL document CHEMBL3988442, “University of Dundee, Small-Polar-MMV Screening Library” (2021)
The whole screen tested about 69,000 compounds, of which about 1,000 (1.4%) showed an effect of 50% or more. The list comes from a sample in which strong results are over-represented; it also holds similar structures and randomly drawn compounds.

Test system: Leishmania donovani
Assay: Leishmania intramacrophage assay
Format: functional, organism-based
Set-up: scale not given: in the data most compounds retested in dose-response had high values

## O=C(Cc1cccc(O)c1)NC1CCN(c2cccc(Cl)c2)C1 (stereo not given)
30.3 µM, […]
  Percent Effect: 5.178%

## CN(C(=O)Cn1nc(-c2cccs2)ccc1=O)C1CCS(=O)(=O)C1 (stereo not given)
30 µM, 30.03 µM
  Percent Effect: -0.2404%

## CCn1nc(C)c2nnn(CC(=O)Nc3ccc(C)c(C)c3)c(=O)c21
30.3 µM, […]
  Percent Effect: -87.23%

## COCCN1CCOCC12CCN(c1ccc(C#N)cc1)CC2.O=C(O)C(F)(F)F
30.3 µM, […]
  Percent Effect: 3.251%

## O=C(N[C@@H]1CCCNC1)C1(Oc2ccc(Cl)cc2)CCNCC1
30.3 µM, […]
  Percent Effect: 12.74%

## CO[C@H]1COC[C@@H]1NC(=O)C1(Oc2ccc(Cl)cc2)CCNCC1
30.3 µM, […]
  Percent Effect: 9.396%

## O=C(N[C@@H]1C[C@H]2CC[C@@H]1C2)C1(Oc2ccc(Cl)cc2)CCNCC1
30.3 µM, […]
  Percent Effect: 99.44%

## CCOc1ccc(OCc2nc3c(c(=O)[nH]2)CCNC3)cc1
30.3 µM, […]
  Percent Effect: 15.57%

## O=C(NCCCNc1ccc(C(F)(F)F)cn1)c1ccc(F)cc1Br
30 µM
  Percent Effect: 45.44%

## COc1ccc(Br)c(C(=O)NCCNc2ccc(C(F)(F)F)cn2)c1
30 µM, 30.03 µM
  Percent Effect: 56.64%

## COc1ccc(C(=O)NCCCNc2ccc(C(F)(F)F)cn2)cc1
30 µM
  Percent Effect: 37.73%

## CCOC(=O)N1CCc2ccccc2C12CCNCC2.Cl
30.3 µM, […]
  Percent Effect: 0.5062%

## COC(=O)Nc1ccc(CNc2cncc(-n3cccn3)n2)cc1
30 µM
  Percent Effect: 52.92%

## CNC(=O)COc1ccc(CNc2cncc(-n3cccn3)n2)cc1
30 µM
  Percent Effect: 19.22%

## COCc1ccc(CNc2cncc(-n3cccn3)n2)cc1
30 µM
  Percent Effect: 27.73%

## CN1CC[C@H]2CN(C(=O)c3ccc4sc5c(c4c3)CCNC5=O)C[C@H]21
30.3 µM, […]
  Percent Effect: 4.332%

## CC(=O)N1CCC2(CC1)CCN(C(=O)c1ccc(F)c(C(F)(F)F)c1)C2
30.3 µM, […]
  Percent Effect: -8.189%

## COc1ccc2c(c1)CN(c1cc(N3CCCC3CO)ncn1)CC2 (stereo not given)
30.3 µM, […]
  Percent Effect: 11.17%

## COc1cccc(O[C@H]2CCN(c3nc(C)cc(C)n3)CC[C@@H]2O)c1
30.3 µM, […]
  Percent Effect: -35.99%

## COc1ccc2c(c1)CN(c1nc(C)cc(C)n1)CC2
30.3 µM, […]
  Percent Effect: 98.91%

## Cc1cc(C)nc(N2CCc3ccc(OC(F)F)cc3C2)n1
30.3 µM, […]
  Percent Effect: 84.87%

## COc1ccnc(N2CCc3ccc(OC(F)F)cc3C2)n1
30.3 µM, […]
  Percent Effect: -15.45%

## COc1ccc(C2CN(c3nc(C)cc(C)n3)CCN2C(C)=O)cc1 (stereo not given)
30.3 µM, […]
  Percent Effect: 30.74%

## O=C(CNC(=O)C1(c2ccc(F)cc2F)CCC1)Nc1cccnc1
30.3 µM, […]
  Percent Effect: -11.9%

## COc1cccc2c1OCC(CNC(=O)CN(C)C1CCCC1)C2 (stereo not given)
30.3 µM, […]
  Percent Effect: -18.43%

## CC(C)CN1C(=O)CC[C@H]2CN(C(=O)Cn3ccccc3=O)CC[C@H]21
30.3 µM, […]
  Percent Effect: 3.813%

## CCN1CC(C(=O)N2CCN(c3nsc4ccccc34)CC2)CCC1=O (stereo not given)
30.3 µM, […]
  Percent Effect: 22.5%

## NC(=O)N1CCCC(C(=O)N2CCN(c3nsc4ccccc34)CC2)C1 (stereo not given)
30.3 µM, […]
  Percent Effect: 34.33%

## CC(C)N1CCCC(C(=O)N2CCN(c3nsc4ccccc34)CC2)C1 (stereo not given)
30.3 µM, […]
  Percent Effect: 77.99%

## COc1c(C2CCCN2C(=O)CCNc2ncccn2)c(C)nn1C (stereo not given)
30 µM
  Percent Effect: 5.312%

## COc1ccc(CN(C(=O)C2CCCS2)c2ccncc2)cc1 (stereo not given)
30.3 µM, […]
  Percent Effect: -1.322%

## COc1ccc(Oc2ccc(C(F)(F)F)cn2)cc1CN1CCCC1
30.3 µM, […]
  Percent Effect: 2.243%

## COc1cc(Oc2ccc(C(F)(F)F)cn2)ccc1CN1CCCC1
30.3 µM, […]
  Percent Effect: 61.15%

## COc1cc(Oc2ccc(C#N)cn2)ccc1CN1CCCC1
30.3 µM, […]
  Percent Effect: 2.326%

## COCC(=O)Nc1ccnn1-c1ccc(Cl)cc1
30.3 µM, […]
  Percent Effect: 82.71%

## COCCOCC(=O)Nc1ccnn1-c1ccc(Cl)cc1
30.3 µM, […]
  Percent Effect: 23.94%

## CCOCCC(=O)Nc1ccnn1-c1ccc(Cl)cc1
30.3 µM, […]
  Percent Effect: 0.3355%

## Cc1n[nH]c(C)c1CCN(C)c1ccc(-c2nc(C3CC3)no2)cn1
30.3 µM, […]
  Percent Effect: 22.75%

## Cc1nc(CCNC(=O)C(N)c2c(C)n[nH]c2C)sc1C (stereo not given)
30.3 µM, […]
  Percent Effect: 7.254%

## Cc1nc(CNC(=O)NC2CCN(c3cccc(Cl)c3)C2)no1 (stereo not given)
30.3 µM, […]
  Percent Effect: 40.16%

## Cc1nc(CN2CCOC(c3nc(C(C)C)n[nH]3)C2)oc1C (stereo not given)
30 µM, 30.03 µM
  Percent Effect: -6.521%

## CC(C)c1n[nH]c(C2CN(Cc3ncc[nH]3)CCO2)n1 (stereo not given)
30.3 µM, […]
  Percent Effect: -15.06%

## CC(C)c1n[nH]c(C2CN(Cc3ccno3)CCO2)n1 (stereo not given)
30.3 µM, […]
  Percent Effect: 53.56%

## Cc1cnn(CCNCc2ccc(S(C)(=O)=O)cc2)c1
30.3 µM, […]
  Percent Effect: -1.29%

## CC(C)CCc1n[nH]c(C(=O)O)c1Br
30.3 µM, […]
  Percent Effect: 1.329%

## O=C(O)C(F)(F)F.O=C(c1ccco1)N1CCO[C@@H]2CN(CC3CC3)CC[C@@H]2C1
30.3 µM, […]
  Percent Effect: 52.8%

## O=C(O)C(F)(F)F.O=C(c1ccco1)N1CCO[C@@H]2CN(Cc3nccs3)CC[C@@H]2C1
30.3 µM, […]
  Percent Effect: 43.58%

## O=C(O)C(F)(F)F.O=C(c1ccco1)N1CC[C@@H]2CN(C3CCOCC3)CCO[C@@H]2C1
30.3 µM, […]
  Percent Effect: 39.91%

## CCS(=O)(=O)N1CC[C@H]2[C@H]1CC(=O)N2Cc1csc(C)n1
30.3 µM, […]
  Percent Effect: 11.91%

## O=C(C1CCOCC1)N1C[C@H]2CCC[C@@]2(COCc2ccccn2)C1
30.3 µM, […]
  Percent Effect: 39.51%
